This is an account of results in PubChem BioAssay (NCATS).

Inconclusive results are not listed. Calls of active or inactive are those of the source. Unless noted, the call rests on the fitted dose curve; in most records, active means well fitted curve in the direction sought with a large enough effect; inconclusive means small, poorly fitted or top-dose-only effect, or another doubt; inactive means no such curve, though single readings can be large; an effect the other way counts as inactive or inconclusive.

Experiment [1] deals with Mitogen-activated protein kinase 10 (Mus musculus) (UniProt Q61831). The experiment can be described thus: JNK3 AlphaScreen Assay (AID 530; active means well fitted curve in either direction with a large enough effect, not every such curve was filed as active;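 further: kinase came from lysate of stimulated human HepG2 cells; signal reports phosphorylation of biotinylated GST-cJun 1-79 at Ser73 with 10 µM ATP; on the % scale 0 is the no-effect control and ±100 the full control effect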). An outline of the steps:
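Kinase buffer: 20 mM Tris-HCl pH 7.6, 10 mM MgCl2, 1 mM DTT, 0.1 mM Na3VO4, 0.01% Tween-20; ATP 10 uM. Substrate biotin-GST-cJun(1-79), enzyme from activated HepG2 lysates. Detection by Ser73 phospho-antibody AlphaScreen.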
A general note: Alpha assays give light when donor and acceptor beads are brought close together.

The nature of experiment [2]: Cell Viability - N2a (AID 540).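 Further: cells exposed to compound for 40 h at 37 °C; plate controls were DMSO alone for no effect and tamoxifen control for full effect; nearly all actives have a fitted effect of over 45% in size.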 The settings on record: N2a mouse neuroblastoma cell viability; activity change, negative = cytotoxicity: at 92.2 µM (top of the series). An outline of the steps: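 N2a mouse neuroblastoma, 1500 cells/well, 5 hr settle; compound 40 hr, 37 °C; CellTiter-Glo 20 min RT; luminescence; Hill-fit AC50.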
Experiment [3] is described as follows: Cell Viability - HUV-EC-C (AID 542).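 Further: cells exposed to compound for 40 hours; on the % scale 0 is the no-effect control and ±100 the full control effect; nearly all actives have a fitted effect of over 35% in size.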 An outline of the steps: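 Luminescent ATP read-out (CellTiter-Glo, 20 min room temperature) after 40 hr compound treatment of HUV-EC-C cells at 37 °C. Concentration-response data fitted with the standard Hill equation to give AC50; tamoxifen and doxorubicin served as positive controls.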
A short description of experiment [4]: Cell Viability - Renal Proximal Tubule (AID 545).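 Further: cells exposed to compound for 40 hours; 0% = DMSO only and -100% = 100 µM tamoxifen; nearly all actives have a fitted effect of over 40% in size.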 An outline of the steps:
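Primary rat renal proximal tubule cells (1000/well) were treated with compounds for 40 hr at 37 °C in complete medium. Intracellular ATP was measured by CellTiter-Glo luminescence, and AC50 values came from Hill-equation fits of concentration-response data.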

The nature of experiment [5]: Cell Viability - Mesenchymal (AID 546).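 Further: cells exposed to compound for 40 hours before reading; 0% = DMSO only and -100% = 100 µM tamoxifen.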 An outline of the steps: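 CellTiter-Glo luminescence (intracellular ATP, 20 min room temperature) after 40 hr compound exposure at 37 °C of 1000 glomerulus-derived human kidney mesenchymal cells/well; AC50 values obtained by fitting qHTS concentration-response data to the Hill equation.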
Experiment [6] can be described thus: Cellular Toxicity (caspase-3) Mesangial (AID 660).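 Further: combined caspase 3 and 7 activity read by Caspase-Glo luminescence; cells exposed to compound for 16 h before the caspase read.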 An outline of the steps: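 Luminescent Caspase-Glo 3/7 readout (aminoluciferin substrate cleavage, 20 min RT) after 16 h compound exposure at 37 °C of normal human mesangial cells. Signal increase normalized between DMSO basal and 100 uM tamoxifen; Hill-equation AC50.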
The target of experiment [7] is Cytochrome P450 3A4 (Homo sapiens) (UniProt P08684). Description: qHTS Assay for Inhibitors and Substrates of Cytochrome P450 3A4 (AID 884). Further: on the % scale 0 is the no-effect control and ±100 the full control effect; nearly all actives have a fitted effect of over 50% in size. An outline of the steps: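 Luminescent readout of luciferin produced by CYP3A4 (20 nM) dealkylation of Luciferin-PPXE, 25 uM (its KM). NADPH-driven reaction ran 60 min at RT after 10 min compound preincubation; data scaled to 57 uM ketoconazole as 100% inhibition.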
(qHTS replaces the single test concentration by a dilution series.)

Experiment [8] in a line: MultiTox-Fluor Cytotoxicity Assay - LYMP1-001 - Live Cells (AID 947).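 Further: 0% = DMSO only and full inhibition = tetraoctylammonium bromide control.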
Experiment [9] can be described thus: Cell Viability - LYMP2-010 (AID 981).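 Further: cells exposed to compound for 24 hours at 37 °C; on the % scale 0 is the no-effect control and ±100 the full control effect; nearly all actives have a fitted effect of over 55% in size.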 An outline of the steps:
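qHTS cytotoxicity, 1536-well: 2500 cells/well, 5 hr settle, 24 hr compound at 37 C, CellTiter-Glo 30 min RT, luminescence read. Decrease in ATP = toxicity; AC50 via standard Hill equation. Positive control tetraoctylammonium bromide.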

Experiment [10] is described as follows: Cell Viability - LYMP2-016 (AID 984).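 Further: cells exposed to compound for 24 hours at 37 °C; on the % scale 0 is the no-effect control and ±100 the full control effect; nearly all actives have a fitted effect of over 55% in size.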 An outline of the steps:
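Human lymphoblastoid cells (LYMP2-016), 2500/well in complete medium, preincubated 5 hr at 37 C, then compound-treated 24 hr at 37 C. Intracellular ATP read by CellTiter-Glo luminescence after 30 min at room temperature; AC50 from Hill-equation concentration-response fits.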

A short description of experiment [11]: Cell Viability - LYMP2-024 (AID 988).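 Further: plate controls were DMSO only for no effect and 92 µM tetraoctylammonium bromide for full effect; nearly all actives have a fitted effect of over 60% in size.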 An outline of the steps:
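ATP-based luminescence (CellTiter-Glo, 30 min RT) after 24 h compound exposure at 37 C of 2500 lymphoblastoid cells/well; decrease in ATP taken as cytotoxicity. qHTS concentration-response fitted to standard Hill equation for AC50.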

Experiment [12] can be described thus: qHTS assay for small molecule antagonists of retinoid X receptor alpha signaling (AID 588546).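 Further: cells stimulated with 9-cis-retinoic acid as agonist; on the % scale 0 is the no-effect control and ±100 the full control effect.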 The settings on record: HEK293T RXRa-UAS-bla, beta-lactamase ratio, antagonist mode; measured here: W530 green channel, cytotoxicity proxy. An outline of the steps:
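Beta-lactamase reporter inhibition, read as CCF4 fluorescence ratio (ex 405, em 460/530 nm) after 2 h at RT. HEK293T UAS-bla cells, 2500/well, were stimulated with 9-cis-RA at 500 or 100 nM final alongside test compound for 18 h at 37 C.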

For experiment [13], the target named is Voltage-gated inwardly rectifying potassium channel KCNH2 (Homo sapiens) (UniProt Q12809). The experiment can be described thus: qHTS Assay for Small Molecule Inhibitors of the Human hERG Channel Activity (AID 588834).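 Further: lower thallium flux fluorescence means stronger hERG block; nearly all actives have a fitted effect of over 50% in size.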 Further: potency means the concentration at half of the fitted maximal effect. An outline of the steps: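 In hERG-transduced U2OS cells, dye-loaded for 1 hr at room temperature in dark, test compounds incubated 10 min at 37 °C before thallium stimulation. AC50 values derived by Hill modelling of concentration-response.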

Experiment [14] is described as follows: qHTS assay for small molecule disruptors of the mitochondrial membrane potential - 1 hr assay (AID 651754; calls by dose curve; further: on the % scale 0 is the no-effect control and ±100 the full control effect; nearly all actives have a fitted effect of over 35% in size). An outline of the steps: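 Read-out: dye fluorescence at 490 nm ex/535 nm em (monomers) and 540 nm ex/590 nm em (aggregates) in HepG2 cells. Compound exposure 1 hr at 37C, followed by 30 min dye loading.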
Experiment [15] is described as follows: qHTS assay for cell viability of HEK293 cells (AID 743288). Further: on the % scale 0 is the no-effect control and ±100 the full control effect; nearly all actives have a fitted effect of over 50% in size. The settings on record: ATP luminescence (CellTiter-Glo), 18 h, stronger effect = lower value. An outline of the steps:
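After 18 h compound exposure at 37 C, parental HEK293 cells (2,000/well) are lysed with CellTiter-Glo and luminescence is read following 30 min at room temperature.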

Experiment [16] concerns the target Nuclear receptor subfamily 1 group I member 2 (Rattus norvegicus) (UniProt Q9R1A7). The experiment can be described thus: qHTS assay for small molecule activators of the rat pregnane X receptor (rPXR) signaling pathway (AID 651751; call rule not given here; further: 0% is about no effect). The settings on record: rPXR reporter cells, luciferase (One-Glo), 24 h.
Experiment [17] is described as follows: qHTS assay for small molecule activators of the human pregnane X receptor (PXR) signaling pathway (AID 720659; call rule not given here; further: 0% is about no effect).
Experiment [18] can be described thus: Cellular Toxicity (caspase-3) Renal Proximal Tubule (AID 667).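 Further: cells exposed to compound for 16 hours at 37 °C before detection; 0% = DMSO basal and 100% = 10 µM staurosporine.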 An outline of the steps: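 Primary rat proximal tubule cells, 1000/well, 5 h plating at 37 °C, then compound 16 h at 37 °C. Caspase-Glo 3/7 reagent, 1 h RT, luminescence. Normalized to DMSO (basal) and 10 uM staurosporine (100%); Hill-fit AC50.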
Experiment [19] is described as follows: Cell Viability - LYMP2-005 (AID 967).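 Further: plate controls were DMSO only for no effect and 92 µM tetraoctylammonium bromide control for full effect.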 An outline of the steps:
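CellTiter-Glo luminescence (cellular ATP) read-out; LYMP2-005 lymphoblastoid cells, 2500/well, 5 h pre-incubation, then 24 h compound exposure at 37 C in complete medium. Tetraoctylammonium bromide positive control; AC50 by standard Hill fit.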

Experiment [20] has as its target Vitamin D3 receptor (Homo sapiens) (UniProt P11473). Description: qHTS assay for small molecule antagonists of vitamin D receptor signaling (AID 588541; calls by dose curve;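 further: receptor activated by calcitriol during compound treatment; on the % scale 0 is the no-effect control and ±100 the full control effect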). An outline of the steps:
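Antagonist-mode beta-lactamase reporter assay: HEK293T VDR-UAS-bla cells were exposed to titrated compound alongside 1-alpha,25-dihydroxyvitamin D3 at 3 nM final for 16 h. Values were normalized to the 50 nM agonist control and DMSO basal, with IC50 and efficacy from Hill equation fits.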

Sequence of Cytochrome P450 3A4 (Homo sapiens) (P08684 whole entry, looked up): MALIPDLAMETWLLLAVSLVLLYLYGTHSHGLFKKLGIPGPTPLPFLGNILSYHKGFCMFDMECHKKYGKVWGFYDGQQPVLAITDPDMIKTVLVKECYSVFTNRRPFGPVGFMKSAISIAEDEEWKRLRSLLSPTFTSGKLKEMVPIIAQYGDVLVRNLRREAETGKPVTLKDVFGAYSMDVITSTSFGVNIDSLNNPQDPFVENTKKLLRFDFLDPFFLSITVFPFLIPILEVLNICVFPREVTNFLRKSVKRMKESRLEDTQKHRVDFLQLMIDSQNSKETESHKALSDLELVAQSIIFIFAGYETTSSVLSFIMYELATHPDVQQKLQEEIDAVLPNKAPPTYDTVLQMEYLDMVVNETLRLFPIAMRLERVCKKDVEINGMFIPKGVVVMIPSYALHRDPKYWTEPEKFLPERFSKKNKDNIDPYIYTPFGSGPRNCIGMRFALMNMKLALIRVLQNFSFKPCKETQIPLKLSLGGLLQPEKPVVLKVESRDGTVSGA
Sequence of Nuclear receptor subfamily 1 group I member 2 (Rattus norvegicus) (Q9R1A7 whole entry, looked up): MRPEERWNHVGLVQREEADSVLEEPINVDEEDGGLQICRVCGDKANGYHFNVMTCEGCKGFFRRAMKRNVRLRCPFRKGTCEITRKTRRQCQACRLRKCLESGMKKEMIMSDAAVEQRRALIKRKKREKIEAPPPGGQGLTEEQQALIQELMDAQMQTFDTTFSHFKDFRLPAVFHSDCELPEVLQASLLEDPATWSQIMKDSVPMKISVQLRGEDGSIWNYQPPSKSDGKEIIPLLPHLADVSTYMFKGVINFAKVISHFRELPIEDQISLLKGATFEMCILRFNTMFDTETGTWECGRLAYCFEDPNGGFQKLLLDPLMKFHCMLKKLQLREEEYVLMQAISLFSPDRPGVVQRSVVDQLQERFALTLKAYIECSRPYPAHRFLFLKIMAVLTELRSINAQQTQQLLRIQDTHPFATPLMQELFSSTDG
Sequence of Vitamin D3 receptor (Homo sapiens) (P11473 whole entry, looked up): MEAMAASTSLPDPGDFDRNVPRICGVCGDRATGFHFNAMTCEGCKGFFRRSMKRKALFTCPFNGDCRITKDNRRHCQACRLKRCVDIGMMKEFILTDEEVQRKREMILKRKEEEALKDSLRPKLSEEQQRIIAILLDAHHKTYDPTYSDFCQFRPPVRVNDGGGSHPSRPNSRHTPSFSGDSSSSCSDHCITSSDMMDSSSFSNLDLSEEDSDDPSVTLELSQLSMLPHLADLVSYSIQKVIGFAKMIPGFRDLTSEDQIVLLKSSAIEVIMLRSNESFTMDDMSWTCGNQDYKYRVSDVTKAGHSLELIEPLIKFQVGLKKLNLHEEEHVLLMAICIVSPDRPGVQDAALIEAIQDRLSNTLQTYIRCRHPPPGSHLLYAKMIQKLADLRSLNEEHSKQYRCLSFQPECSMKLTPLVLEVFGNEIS
Sequence of Voltage-gated inwardly rectifying potassium channel KCNH2 (Homo sapiens) (Q12809 whole entry, looked up): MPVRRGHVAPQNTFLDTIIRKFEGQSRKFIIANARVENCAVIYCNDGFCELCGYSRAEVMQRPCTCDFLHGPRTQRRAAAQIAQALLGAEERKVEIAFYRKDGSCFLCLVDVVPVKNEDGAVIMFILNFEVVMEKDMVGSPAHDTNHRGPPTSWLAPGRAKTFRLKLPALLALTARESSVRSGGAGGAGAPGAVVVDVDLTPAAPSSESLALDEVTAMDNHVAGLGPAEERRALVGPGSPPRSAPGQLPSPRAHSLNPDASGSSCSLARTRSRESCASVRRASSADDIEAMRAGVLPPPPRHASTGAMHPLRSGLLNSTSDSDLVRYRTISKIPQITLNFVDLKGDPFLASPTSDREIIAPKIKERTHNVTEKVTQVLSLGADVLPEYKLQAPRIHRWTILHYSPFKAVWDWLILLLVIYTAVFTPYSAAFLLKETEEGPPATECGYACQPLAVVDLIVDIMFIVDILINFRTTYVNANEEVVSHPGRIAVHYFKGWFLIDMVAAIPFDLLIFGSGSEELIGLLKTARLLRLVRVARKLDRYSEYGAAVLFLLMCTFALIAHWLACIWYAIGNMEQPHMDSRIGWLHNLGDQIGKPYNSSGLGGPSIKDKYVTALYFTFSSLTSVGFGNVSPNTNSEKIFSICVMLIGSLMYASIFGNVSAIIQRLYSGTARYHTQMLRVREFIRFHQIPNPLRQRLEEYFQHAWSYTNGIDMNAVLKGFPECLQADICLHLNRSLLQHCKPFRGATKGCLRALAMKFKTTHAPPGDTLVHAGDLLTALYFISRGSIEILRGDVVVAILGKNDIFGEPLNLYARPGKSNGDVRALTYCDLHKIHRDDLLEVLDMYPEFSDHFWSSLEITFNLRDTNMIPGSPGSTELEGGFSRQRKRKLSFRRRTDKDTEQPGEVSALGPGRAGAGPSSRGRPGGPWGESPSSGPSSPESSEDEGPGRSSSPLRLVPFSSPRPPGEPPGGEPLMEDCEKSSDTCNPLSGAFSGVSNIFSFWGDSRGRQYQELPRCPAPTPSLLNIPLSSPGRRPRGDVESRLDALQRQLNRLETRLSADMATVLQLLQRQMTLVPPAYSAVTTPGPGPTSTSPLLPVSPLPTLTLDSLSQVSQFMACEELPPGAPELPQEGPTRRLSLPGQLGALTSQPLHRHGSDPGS

Consider `BrCCc1ccccc1`, for which the Potency entry in experiment [1], in experiment [2], in experiment [3], in experiment [5], in experiment [7] and in experiment [9] was “inactive” in each case. Also, the Potency result in experiment [10], in experiment [11], in [13] and in experiment [14] was “inactive” throughout. The outcome in [4], in [6], in experiment [8] and in experiment [17] was inactive. The max response in [12] is 2.46%; in experiment [15] it was -1.44% (inactive); in [16] it was -6.29% (inactive).
For the compound `ClCC(Br)CBr` (stereo not given), the Potency result in experiment [1], in [2], in experiment [3], in experiment [7], in experiment [19] and in experiment [9] was “inactive” throughout. For the same compound, the Potency result in experiment [11], in experiment [13] and in experiment [14] was “inactive” in each case. The call in experiment [4], in experiment [18], in [8], in [20] and in experiment [17] was inactive. Also, the values for the max response in experiment [12], in [15] and in [16] were -1.84%, -7.97% (inactive) and 0.571% (inactive), respectively.
In the case of `Cc1ccc(N)c(C)c1`, the Potency entry in [1], in experiment [2], in experiment [3], in [5], in experiment [7] and in experiment [19] was “inactive” in each case. In addition, the Potency entry in experiment [9], in [10], in experiment [11], in [13] and in experiment [14] was “inactive” each time. For the same compound, the compound was classed as inactive in experiment [18], in experiment [8], in experiment [20] and in experiment [17]. In addition, the max response is 1.29% in [12], 1.36% (inactive) in [15] and -0.287% (inactive) in experiment [16].
With `[O-][Cl+2]([O-])O`, the Potency result in experiment [1], in [2], in experiment [7], in experiment [19], in experiment [9] and in experiment [10] was “inactive” throughout. Besides, the Potency result in [11], in experiment [13] and in [14] was “inactive” throughout. The outcome in experiment [4], in [6], in experiment [18], in [8], in experiment [20] and in experiment [17] was inactive. Also, the results for the max response in experiment [12], in [15] and in [16] were -3.35%, -5.12% (inactive) and 2.81% (inactive), respectively.
For the compound `Clc1ccc(C(Cl)(Cl)Cl)c(Cl)c1`, the Potency result in [1], in experiment [2], in experiment [3], in experiment [5], in [19] and in experiment [10] was “inactive” throughout. The Potency result in experiment [11] and in experiment [14] was “inactive” in each case. The call in experiment [6], in experiment [18], in [20] and in [17] was inactive. The max response is -9.41% in experiment [12], -3.16% (inactive) in experiment [15] and -3.95% (inactive) in [16].
In the case of `CC(Cl)CCl` (stereo not given), the Potency entry in experiment [1], in [2], in experiment [3], in experiment [7], in experiment [19] and in experiment [9] was “inactive” each time. The Potency result in experiment [10], in experiment [11], in experiment [13] and in experiment [14] was “inactive” in each case. Besides, the result in experiment [4], in [6], in experiment [18], in experiment [8], in [20] and in experiment [17] was inactive. For the same compound, the max response in experiment [12] was -10%; in [15], -4.06% (inactive); in experiment [16] it was 3.07% (inactive).
As to `Clc1ccc(C(Cl)(Cl)Cl)cc1Cl`, the Potency result in [1], in experiment [2], in [3], in experiment [5], in [7] and in experiment [19] was “inactive” throughout. Besides, the Potency entry in experiment [9], in experiment [10], in experiment [11] and in experiment [14] was “inactive” in each case. The call in experiment [6], in experiment [18], in experiment [8], in experiment [20] and in [17] was inactive. For the same compound, the figures for the max response in [12], in experiment [15] and in experiment [16] were -6.09%, 4.98% (inactive) and 3.68% (inactive), respectively. The Potency in experiment [13] was 11.2 µM (active).
As for `CCCCCC[N+](=O)[O-]`, the Potency entry in experiment [1], in [2], in experiment [3], in experiment [7], in [19] and in experiment [9] was “inactive” throughout. Moreover, the Potency result in [10], in experiment [13] and in experiment [14] was “inactive” in each case. For the same compound, the outcome in experiment [4], in experiment [6], in experiment [18], in experiment [8], in experiment [20] and in [17] was inactive. Besides, the values for the max response in experiment [12] and in experiment [16] were -11.1% and 1.74% (inactive), respectively.
